# PubChem BioAssay (EPA / NIEHS)
# Records with an inconclusive call do not appear. Activity calls are given as the source filed them. How the source made its calls: active means hit-call score of the fitted dose curve at least 0.9, where 1 is the maximum; inconclusive means response in the unintended direction; inactive means score below 0.9.
# Molecular target: human Adenosine A1 Receptor (AdoRA1), ADORA1 (gene 134) (UniProt P30542)
# Test: NVS_GPCR_hAdoRA1: NovaScreen (NVS) G Protein-Coupled Receptor Assay for human Adenosine A1 Receptor (AdoRA1) (AID 2283254)
# In short: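 Membranes from human cortical tissue were incubated with radioligand and test chemical for 1 hour, then filtered and counted. Activity was taken as signal loss relative to DMSO, screened at 25 uM in duplicate before concentration-response follow-up.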
# Chain of human Adenosine A1 Receptor (AdoRA1), ADORA1 (gene 134) (P30542 whole entry, looked up): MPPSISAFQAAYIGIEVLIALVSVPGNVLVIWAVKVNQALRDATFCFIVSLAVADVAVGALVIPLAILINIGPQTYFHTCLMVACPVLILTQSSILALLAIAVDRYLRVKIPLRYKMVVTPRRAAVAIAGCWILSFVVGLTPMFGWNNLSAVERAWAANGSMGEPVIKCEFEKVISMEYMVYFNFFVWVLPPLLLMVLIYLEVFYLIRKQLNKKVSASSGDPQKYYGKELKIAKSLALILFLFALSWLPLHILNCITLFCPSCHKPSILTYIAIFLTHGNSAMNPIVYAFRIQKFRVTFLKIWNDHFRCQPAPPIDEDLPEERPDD
Compound,AC50,outcome
CN(C)c1ccc(C(=C2C=CC(=[N+](C)C)C=C2)c2ccc(N(C)C)cc2)cc1,10.5 µM (active),–
COc1cc(C(=O)NC2CCN(C)CC2)ccc1Nc1ncc2c(n1)N(C1CCCC1)CC(F)(F)C(=O)N2C,4.71 µM (active),–
Cc1occc1C(=O)Nc1ccc(C(=O)N2CCC(F)(F)/C(=C\C(=O)N3CCC(N4CCCCC4)CC3)c3ccccc32)cc1,3.24 µM (active),–
Cc1cc(F)ccc1-c1cc(N2CC[C@@H](O)[C@H]2CO)ncc1N(C)C(=O)C(C)(C)c1cc(C(F)(F)F)cc(C(F)(F)F)c1,20.4 µM (active),–
CN(C)C(=O)C1(N2CCCCC2)CCN(CC[C@@]2(c3ccc(Cl)c(Cl)c3)CN(C(=O)c3ccccc3)CCO2)CC1,–,inactive
NCc1cccc(C2CCN(C(=O)c3ccc(C#Cc4ccccc4F)o3)CC2)c1,15.8 µM (active),–
O=C1c2ccccc2C(=O)N1CCc1noc(-c2ccc(CN3CCCCCC3)s2)n1,–,inactive
Oc1ccc2ccccc2c1,–,inactive
CCN(CC)C(=O)c1cc(S(=O)(=O)Cc2ccccc2)c(N2CCC(c3ccccc3)CC2)cc1N(CC)CCN(C)C,6.22 µM (active),–
CCCCOC(=O)c1ccc(O)cc1,11.7 µM (active),–
CN(C[C@@H](CC[N+]12CCC(C3CCCCC3)(CC1)CC2)c1ccc(Cl)c(Cl)c1)C(=O)c1cc(C(F)(F)F)cc(C(F)(F)F)c1,16.7 µM (active),–
CCCOC(=O)c1cc(O)c(O)c(O)c1,14.4 µM (active),–
Cc1oc2c(NC(=O)c3c(Cl)cccc3Cl)cccc2c1C(C)(C)O,–,inactive
